Here are results for 25 molecules from PubChem BioAssay AID449762 (Southern Research Specialized Biocontainment Screening …, 2010).

SMILES strings stand for the structures. Out of some 330,000 compounds screened, about 1,900 (0.58%) were called active. About 4% were inconclusive and are not listed. Only a sample is shown. Entries with a potency or affinity are not part of this list. Values without a mark were called inactive. Cut-off read from the data, not from the text of the source: inconclusive = inhibition above about 70% without an active follow-up result; inactive = below that.

The nature of the test: M. tuberculosis growth inhibition, HTS (AID 449762).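 Note: bacterial growth assessed after seven days of incubation.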 As to conditions: M. tuberculosis H37Rv growth inhibition, 7H9 media; at 25 µM; hits give high values.
By inhibition is commonly meant the drop in the measured response relative to a control, in per cent. For the molecule `CCOC(=O)[C@@H]1[C@H]2COc3ccc(Br)cc3[C@@H]2N2C(=O)N(c3ccc(C)cc3)C(=O)[C@@]12C`, the inhibition was -3.24%.
As for `CN(Cc1cnn(C)c1)C(=O)CC1C(=O)NCCN1Cc1cccc(Oc2ccccc2)c1` (stereo not given), the inhibition is 3.24%.
As to `Cc1sc2nc(C(C)C)nc(SCC(=O)NC3CC3)c2c1C`, the inhibition is 0.27%.
For the molecule `Cc1c(C(=O)CN2CCCC(C)(C)C2)c2ccccc2n1C`, the inhibition was 5.6%.
On to `CCOc1cc(CNCCCN2CCOCC2)ccc1OCC(=O)Nc1cccc2ccccc12`, for which the inhibition was 6.81%.
With `COc1cc(CNCCCN2CCOCC2)ccc1OCC(=O)Nc1cccc(C(F)(F)F)c1`, the inhibition is 0.14%.
On to `Cc1ccc(S(=O)(=O)N2CCOCC2)c(C)c1NS(C)(=O)=O`, for which the inhibition is -0.81%.
For `CCN(C(=O)COc1cc(OC)ccc1C(C)=O)C1CCS(=O)(=O)C1` (stereo not given), the inhibition is 0.77%.
To `CCc1noc(C)c1C(=O)NNC(=O)COc1cc(C)ccc1C` belongs 0.9%; to `CCc1cccc(NC(=O)CCS(=O)(=O)c2cccc3nonc23)c1`, 57.8%; to `Cc1ccc(NC(=O)CCS(=O)(=O)c2cccc3nonc23)cc1`, 13.6%.
`O=c1c(C=Nc2ccc(Cl)cc2)c[nH]n1-c1cccc(Cl)n1`: the inhibition was 0.34%.
To `O=c1c(/C=N/OCc2ccc(Cl)cc2Cl)c[nH]n1-c1cccc(Cl)n1` belongs 34.5%.
Consider `Cc1nc2c(C(F)(F)F)cccc2c2c1CCS2`, for which the inhibition was 0.87%.
On to `Cc1cccc(NC(=O)C2CCCN(S(=O)(=O)c3c(C)nn(C)c3C)C2)c1` (stereo not given), for which the inhibition is -8.6%.
The result for `O=C(Nc1ccccc1)c1ccccc1OS(=O)(=O)c1ccccc1` reads 0.76%.
The result for `O=Cc1ccccc1OS(=O)(=O)c1ccccc1` reads -6.41%; that for `C/C(=N\NC(=O)CN(c1ccccc1)S(C)(=O)=O)c1ccccc1O`, -3.69%.
To `Cc1cc(OC(C)C(=O)NCC2CCCO2)cc(C)c1Cl` (stereo not given) belongs 11.1%; to `CCn1cnc2sc(C(=O)O)c(C)c2c1=O`, -6.99%.
As to `CCn1cnc2sc(C(=O)N3CCN(c4ccc(OC)cc4)CC3)c(C)c2c1=O`, the inhibition is -8.96%.
The result for `Cc1[nH]n(-c2ccc(Br)cc2)c(=O)c1C=Nc1ccc(S(=O)(=O)Nc2nccs2)cc1` reads 68.2%; that for `Cc1ccc(-n2[nH]c(C)c(C=Nc3ccc(S(=O)(=O)Nc4nc(C)cc(C)n4)cc3)c2=O)c(C)c1`, -3.23%; that for `C[C@H](CO)N1C[C@H](C)[C@@H](CN(C)C)Oc2c(NS(=O)(=O)c3ccccc3)cccc2C1=O`, 0.58%.
The result for `O=C(NC1CC1)C1CCN(C2CCN(C(=O)/C=C/c3cccs3)CC2)CC1` reads -5.63%.
